# Shown are actives, neighbours in structure and some others; about 15% of the full set was active somewhere.
# DT40 TDP1 no CPT – qHTS for Inhibitors of human tyrosyl-DNA phosphodiesterase 1 (TDP1): qHTS in cells in absence of CPT; DT40 Tdp1-/- hTDP1 cells, no CPT, ATP luminescence, 48 h; Potency, µM (series often up to 46.2 µM), inactives show top-dose activity change, negative = growth inhibition, hits mostly inhibitors; hit rate 15% among 420,000; also: nearly all actives have a fitted effect of over 55% in size
#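 Readout: luminescence from CellTiter-Glo after 30 min in the dark at RT. Cells: DT40 Tdp1-/- with stable hTDP1, 400/well. Exposure: compounds alone, ≥48 hr, 37 °C.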
# TDP1 cell CPT – DT40-hTDP1 cell growth loss with CPT | AID 686979 | chicken DT40 Tdp1-/-;hTDP1 cells + 20 nM CPT, ATP luminescence, 48 h | Potency, µM (doses to about 46.2 µM), without a hit: top-dose activity change, negative = growth inhibition, usual class: inhibitors | hit rate 12% among 420,000; also: nearly all actives have a fitted effect of over 55% in size
#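 Chicken DT40 Tdp1-/- cells stably complemented with human TDP1 were seeded at 400 cells/well in medium containing 20 nM camptothecin, exposed to pin-transferred compounds, and grown at 37 °C for at least 48 hr. Viability was read as ATP luminescence.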
# ELG1 repair inh – blocks ELG1-dependent DNA repair in HEK293T cells; HEK293T ELG1-luciferase reporter, luminescence, 16 h; DNA damage induced by 5-fluorouridine; Potency, µM (titrated, usually from 46.1 µM), for inactives: at the top dose activity change, negative = inhibition, actives largely listed as inhibitors; hit rate 2.3% among 330,000; AID 504467; also: nearly all actives have a fitted effect of over 55% in size
#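 Quantitative HTS, concentration-response format. 2,000 cells/well co-treated with 5-fluorouridine and compound, 16 hr in 5% CO2 at 37 °C; ONE-Glo luminescence read after 30 min.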
# RORg inh – ROR gamma (mouse) transcription inhibition. P51450. Drosophila S2 Gal4-RORgamma UAS-luciferase reporter, 20 h. Potency, µM (doses to about 53.6 µM), inactives show at the top dose activity change, negative = inhibition, usual class: inhibitors. hit rate 5.4% among 310,000; also: nearly all actives have a fitted effect of over 60% in size
#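 Luminescence from a UAS-regulated Photinus luciferase reporter in stably transfected Drosophila Schneider cells is measured; decreased signal marks ROR gamma inhibition. Fusion expression is induced by 700 uM copper sulfate for 20 hr.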
# Gal4-VP16 FLuc – inhibits Gal4-VP16 luciferase reporter, ROR gamma counter-screen; Drosophila S2 Gal4-VP16 UAS-luciferase, luminescence, 20 h; Potency, µM (series often up to 53.6 µM), for inactives: at the highest dose activity, negative = inhibition, usual class: inhibitors; hit rate 3.5% among 310,000;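 also: Gal4-VP16 expression switched on by copper sulfate through the metallothionein promoter; nearly all actives have a fitted effect of over 50% in size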
# ALOX12 inh – blocks human arachidonate 12S-lipoxygenase. P18054. hit rate 1.1% among 580,000. purified 12hLO, xylenol orange hydroperoxide absorbance. Potency, µM (series often up to 108 µM), for inactives: at the top dose activity change, negative = inhibition, usual class: inhibitors
# Target sequence (P18054 whole entry, looked up): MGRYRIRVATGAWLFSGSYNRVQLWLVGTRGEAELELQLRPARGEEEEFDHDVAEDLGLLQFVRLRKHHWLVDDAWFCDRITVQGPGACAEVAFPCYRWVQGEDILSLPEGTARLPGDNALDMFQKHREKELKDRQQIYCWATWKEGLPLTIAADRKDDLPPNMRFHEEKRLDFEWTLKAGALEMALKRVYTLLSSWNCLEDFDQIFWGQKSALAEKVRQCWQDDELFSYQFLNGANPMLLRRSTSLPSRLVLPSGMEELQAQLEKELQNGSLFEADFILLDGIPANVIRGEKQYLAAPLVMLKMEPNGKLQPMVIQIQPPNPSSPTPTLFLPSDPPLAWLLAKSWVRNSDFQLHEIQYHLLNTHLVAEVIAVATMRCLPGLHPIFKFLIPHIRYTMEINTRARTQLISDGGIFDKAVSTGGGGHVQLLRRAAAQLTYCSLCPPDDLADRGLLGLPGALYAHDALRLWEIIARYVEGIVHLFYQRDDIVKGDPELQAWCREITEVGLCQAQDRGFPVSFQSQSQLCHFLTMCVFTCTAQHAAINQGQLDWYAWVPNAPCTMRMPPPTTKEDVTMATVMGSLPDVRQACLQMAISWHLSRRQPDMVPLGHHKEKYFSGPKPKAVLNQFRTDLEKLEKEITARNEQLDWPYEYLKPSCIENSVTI
#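 Purified human 12hLO (150 nM final) in 25 mM Hepes, 0.01% Triton X-100, pH 7.0 was preincubated 15 min at room temperature with compound. Then 40 uM arachidonic acid was added, 30 min. Hydroperoxide was read by Fe-XO absorbance ratio 573/405 nm.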
# * marks the source's active call; other numbers are inactive results; ? = inconclusive; nt = not tested or not shown; [ ] = dose if it differs, or a comment. Calls follow the shape of the dose curve; as a rule, active = well fitted curve in the direction sought with a large enough effect; inconclusive = small, poorly fitted or top-dose-only effect, or another doubt; inactive = no such curve, though single readings can be large; an effect the other way counts as inactive or inconclusive. % is scaled to controls: 0 for no effect and ±100 for the full control effect; potency is read from the fitted curve at half-maximal effect.
SMILES,DT40 TDP1 no CPT,TDP1 cell CPT,ELG1 repair inh,RORg inh,Gal4-VP16 FLuc,ALOX12 inh
COc1ccc(Br)cc1CNC(=O)c1ccc2c(c1)N(Cc1ccc(C)cc1)CCS2,?,?,nt,nt,nt,-19%
Nc1nc2ccc(Br)cc2o1,-2%,5%,nt,nt,nt,3%
O=C(OCC(=O)c1c[nH]c2ccccc12)c1cc2ccccc2s1,nt,nt,nt,nt,nt,-6%
O=C(NNc1nc2c(F)cc(F)cc2s1)c1ccccc1,-3%,-15%,15%,5µM*,?,4%
CC(=O)N1CCN(C(=S)NC(=O)c2c(-c3ccccc3Cl)noc2C)CC1,-17%,1%,2%,1.6µM*,5µM*,?
CCn1c(SCC(=O)Nc2cccc(NC(=O)c3ccco3)c2)nnc1-c1cccs1,16µM*,?,?,24%,2%,-19%
O=C(Nc1cc(Cl)ccc1O)c1cc(-c2ccco2)on1,-29%,6%,?,8%,-6%,?
Cc1ccc(S(=O)(=O)CC(=O)N2CCN(c3nc4c(F)cccc4s3)CC2)cc1,18µM*,21µM*,nt,nt,nt,-27%
CCN1CCN(c2ncc3c(n2)CCN(Cc2ccc(OC(C)C)cc2)C3)CC1,?,?,nt,nt,nt,0%
CCOc1ccccc1NC(=O)C(OC(=O)C1CC1)c1ccccc1 (configuration not stated),4%,-3%,2%,18%,0%,13%
Cc1ccccc1-c1[nH]nc2ncc(-c3c(C)noc3C)nc12,nt,nt,nt,nt,nt,4%[176 µM]
CCCCNC(=O)CCc1c(C)nc2c(c(C)nn2-c2ccccc2)c1C,18µM*,18µM*,-25%,17%,-4%,0%
COc1ccc(OCc2nn3c(Cn4cnc5ccccc54)nnc3s2)cc1,?,21µM*,23µM*,38%,-18%,-34%
Cc1ccc(NC(=S)NC(=O)C2CC2)c(C)c1,0%,-11%,?,5µM*,7.1µM*,?
COc1ccc2cc(CN(CC3CCCO3)C(=S)NCc3ccco3)c(=O)[nH]c2c1 (configuration not stated),?,-17%,?,?,-1%,-6%
NC(=S)NCc1cccnc1,27%,-12%,8%,-5%,-6%,-23%
Cc1ccccc1-c1cc(C(=O)NCc2ccc(OC(F)(F)F)cc2)n(CC2CC(c3cccnc3)=NO2)n1 (configuration not stated),?,?,18µM*,nt,nt,-29%
CCCCNC(=S)N(C)/N=C/c1ccc(OCC(=O)Nc2ccc(OC)cc2)c(OC)c1,?,23µM*,10µM*,-2%[10 µM],-8%,-7%
Cc1ccc(-n2ncc(C(=O)O)c2C2CCN(C(=O)OC(C)(C)C)CC2)cc1,-29%,-9%,-5%,14%,1%,25%
CC1(C)Cc2ccccc2C(CSc2nc3c(c(C(F)(F)F)n2)CC(C(C)(C)C)CC3)=N1 (configuration not stated),nt,nt,nt,nt,nt,8%
Cc1[nH]c2ccc(C(=O)N3CCN(c4cccc(Cl)c4)CC3)cc2c1C,6.5µM*,6.5µM*,3%,-10%,-3%,-18%
O=C(CC1CCN(C(=O)c2ccc(F)c(F)c2)C1)NCc1ccccc1 (configuration not stated),nt,nt,nt,nt,nt,13%
CCCCc1nnc(NC(=O)c2cc(=O)[nH]c3ccccc23)s1,nt,nt,nt,nt,nt,-3%
Cc1c(CCCN)c2ccccc2n1Cc1ccccc1,16µM*,?,12%,-29%,-9%,-20%
COc1cccc(/C=N/NC(=O)c2cc3c(OC)ccc(OC)c3[nH]2)c1O,4.1µM*,6.5µM*,3.7µM*,1.6µM*,2.8µM*,9%
O=C(CSc1nc2c([nH]c3ccccc32)c(=O)n1-c1ccccc1)Nc1ccc(Cl)c(Cl)c1,10µM*,8.2µM*,nt,nt,nt,-28%
Cc1ccc(NS(=O)(=O)c2cc(Br)cc3c2N(C(=O)C2CC2)CC3)cc1C,2.1µM*,2.6µM*,nt,nt,nt,-12%
